A selection: hits, their analogues and other compounds. The true share with any hit is near 1.9%.
dFosB act-1: activators of delta FosB homodimer, primary screen, biochemical, fluorescence polarization, TAMRA-CDK5 oligo, single point. AID 493131, 2011. Protein FosB (Mus musculus), P13346. activation, % at 25 µM. purified delta FosB; percent of positive-control signal above neutral wells. 340,000 tested, 0.99% active;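 active means mean activation above about 17%, with every replicate also reaching it, limit read from the data, passing the limit was not always enough; inconclusive means only one of the two conditions met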
Target sequence (P13346 whole entry, looked up): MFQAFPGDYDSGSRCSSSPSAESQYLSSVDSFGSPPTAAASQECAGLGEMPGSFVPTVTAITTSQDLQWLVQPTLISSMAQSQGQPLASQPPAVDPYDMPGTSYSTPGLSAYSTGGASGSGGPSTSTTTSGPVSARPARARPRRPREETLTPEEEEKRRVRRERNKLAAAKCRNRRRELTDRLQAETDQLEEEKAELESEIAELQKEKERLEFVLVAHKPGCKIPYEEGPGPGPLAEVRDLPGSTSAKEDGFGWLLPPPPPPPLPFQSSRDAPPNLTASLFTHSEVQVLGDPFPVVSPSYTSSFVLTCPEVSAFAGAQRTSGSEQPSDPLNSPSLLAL
p47phox inh: p47phox/p22phox peptide binding inhibitors, primary screen, biochemical, uHTS, NADPH oxidase regulatory subunit; inhibition, % at 24.7 µM; Neutrophil cytosol factor 1 (Homo sapiens), P14598; fluorescence polarization, 2 h; AID 1274, 2008; 220,000 tested, 0.53% active;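 active means inhibition above about 30%, limit read from the data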
Target sequence (P14598 whole entry, looked up): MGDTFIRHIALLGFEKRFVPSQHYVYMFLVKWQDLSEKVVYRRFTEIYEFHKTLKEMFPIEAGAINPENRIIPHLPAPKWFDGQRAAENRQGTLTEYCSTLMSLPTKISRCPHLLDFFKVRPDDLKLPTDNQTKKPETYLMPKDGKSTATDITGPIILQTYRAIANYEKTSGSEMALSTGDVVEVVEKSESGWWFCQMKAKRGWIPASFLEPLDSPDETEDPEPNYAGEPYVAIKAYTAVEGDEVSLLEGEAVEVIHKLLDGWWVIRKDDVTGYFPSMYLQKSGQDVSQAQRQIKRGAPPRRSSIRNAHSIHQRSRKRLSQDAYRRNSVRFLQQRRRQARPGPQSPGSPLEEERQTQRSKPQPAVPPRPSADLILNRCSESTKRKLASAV
14-3-3 Bad inh: inhibitors of 14-3-3 zeta/Bad binding, primary screen, biochemical, TR-FRET, bovine 14-3-3 zeta; 14-3-3 protein zeta/delta (Bos taurus), P63103; TR-FRET 14-3-3zeta/Dy647-pBad peptide displacement, 1 h; inhibition, % at 21.7 µM; 220,000 tested, 0.71% active; AID 781, 2007;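 active means inhibition above about 70%, limit read from the data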
HMGR II inh: inhibitors of E. faecalis class II HMGR, primary screen, biochemical, Enterococcus faecalis; HMG-CoA reductase (Enterococcus faecalis, mvaE); purified E. faecalis HMGR, NADPH absorbance 340 nm kinetic; inhibition, % at 10 µM; 190,000 tested, 0.41% active; AID 1066, 2008;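 active means inhibition above a set limit, the median over all tested compounds plus 3 SD, cut at about 9.5% in these data; inconclusive means no clear call, values can overlap the other calls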;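 further: enzyme runs in reverse so mevalonate oxidation gives rising NADPH absorbance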
dFosB act-2: activators of mouse delta FosB DNA binding, confirmation, biochemical, fluorescence polarization, TAMRA-CDK5 oligo, cherry-picked samples. activation, % at 24.9 µM. purified delta FosB; normalised: neutral wells 0, positive control 100. 2,400 tested, under 10 active. shares compounds with dFosB act-1;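 active means highest replicate activation at or above 34% and every replicate reaching that threshold; inconclusive means meets only one of the two criteria; inactive means meets neither criterion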;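 further: higher polarization means more probe DNA bound by delta FosB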
Large screens that a line does not name were inactive (follow-up assays come after a bar, where shown).

CC(C)(C)C1CCc2c(sc(NC(=O)c3ccncc3)c2C(N)=O)C1 (stereo not drawn)	dFosB act-1 34 | dFosB act-2 inactive
COc1cc(OC)cc(-n2nnnc2SCC(=O)Nc2ccc(C(C)=O)cc2)c1	dFosB act-1 37.4 | dFosB act-2 inactive
CCOC(=O)c1ccc(/C=N/O)[n+](Cc2ccccc2)c1	none (no result: p47phox inh, 14-3-3 Bad inh, HMGR II inh)
CC(C)CC1CCCCC1OC(=O)CN1CCCCC1 (stereo not drawn)	none
COc1ccc(N)c2c1C(=O)c1ccccc1C2=O	none
COc1ccccc1/C=C/C(=O)OCC(=O)NC1CC1	none (no result: p47phox inh, 14-3-3 Bad inh, HMGR II inh)
CCOC(=O)C1CCCN(c2c(NCCc3ccc(S(N)(=O)=O)cc3)c(=O)c2=O)C1 (stereo not drawn)	none
CSc1ccc(/C=C/C(=O)OCC(=O)c2ccc[nH]2)cc1	dFosB act-1 22 (no result: p47phox inh, 14-3-3 Bad inh, HMGR II inh) | dFosB act-2 inactive
COc1ccc(N2CCc3c(C)nc4c(OC)cc(OC)cc4c32)cc1	dFosB act-1 38 | dFosB act-2 inactive
COc1cc(/C=N/NC(=O)c2cccnc2)ccc1OCC(=O)Nc1ccccc1Cl	dFosB act-1 116.5 | dFosB act-2 inactive
COc1ccccc1/C=C/C=N/NC(=O)CC1C(=O)NN=C1C (stereo not drawn)	none (no result: HMGR II inh)
O=c1[nH]c(CSc2nc3ccccc3[nH]2)nc2c1cnn2-c1ccccc1	none
CCOC(=O)N1CCN(C2CCCN(C(=O)c3cccc(N(C)C)c3)C2)CC1 (stereo not drawn)	none (no result: p47phox inh, 14-3-3 Bad inh, HMGR II inh)
O=C(O)c1nn(CC(=O)N2CCN(S(=O)(=O)c3ccc(Cl)cc3)CC2)c(=O)c2ccccc12	dFosB act-1 30 (no result: HMGR II inh) | dFosB act-2 inactive
CCOC(=O)c1c(CSC(=N)N)n(-c2ccc(C)cc2)c2cc(Br)c(OC(C)=O)cc12	dFosB act-1 36.5, p47phox inh 37.4 | dFosB act-2 inactive
COc1ccc(/C=c2\s/c(=C(/C#N)C(=O)NCc3ccco3)n(-c3ccccc3)c2=O)cc1	none
NCCCCc1ccc2ccc3cccc4ccc1c2c34	dFosB act-1 32 (no result: p47phox inh, 14-3-3 Bad inh, HMGR II inh) | dFosB act-2 inactive
CCc1nn(CC(=O)NCCC2=CCCCC2)c(=O)c2cc3cc(F)ccc3n12	dFosB act-1 40.6 (no result: p47phox inh, 14-3-3 Bad inh, HMGR II inh) | dFosB act-2 inactive
Cc1ccc(S(=O)(=O)N2CCOCC2)cc1NC(=O)COC(=O)c1n[nH]c(=O)c2ccccc12	none
O=S(=O)(Cc1ccccc1)c1ccccc1-c1nnc(-c2ccccc2)o1	dFosB act-1 31.7 | dFosB act-2 inactive
Cc1ccc(C)c(NC(=O)CC2Sc3ccccc3NC2=O)c1 (stereo not drawn)	none (no result: p47phox inh, 14-3-3 Bad inh, HMGR II inh)
CCN(CC(=O)Nc1cc(S(=O)(=O)N2CCCCC2)ccc1Cl)Cc1ccccc1	none (no result: p47phox inh, 14-3-3 Bad inh, HMGR II inh)
OCCN1CCN(c2nc(-c3ccccc3O)nc3ccccc23)CC1	dFosB act-1 24.1 (no result: p47phox inh, 14-3-3 Bad inh, HMGR II inh) | dFosB act-2 inactive
CCC1=[N+](CC(=O)c2ccc(C)cc2)CCn2c(C)ccc21	none
Cc1ccc(CNC(=O)CC(C)S(=O)(=O)c2cc3c(cc2C)NC(=O)CO3)cc1 (stereo not drawn)	dFosB act-1 23.5 (no result: p47phox inh, 14-3-3 Bad inh, HMGR II inh) | dFosB act-2 inactive
COc1ccc(-c2cc3c(=O)n(CC(=O)NCc4ccccc4F)ncn3n2)cc1	none (no result: p47phox inh, 14-3-3 Bad inh, HMGR II inh)
O=C(CSc1nnnn1-c1ccccc1)Nc1ncc(Cc2ccccc2Cl)s1	dFosB act-1 38.9 | dFosB act-2 inactive
Cc1cccn2c(=O)c3cc(C(=O)NCCc4ccccc4)c(=N)n(CCCn4ccnc4)c3nc12	dFosB act-1 22 | dFosB act-2 inactive
Cc1cc(C)cc(C(=O)N2CCCCCC2)c1	none
CCOc1ccc(-n2cc(C(=O)Nc3cccc(OC)c3)c3cc(OC)c(OC)cc3c2=O)cc1	dFosB act-1 40.0 | dFosB act-2 inactive
CCCCc1ncc(CN2CCC(n3nccc3NC(=O)c3ccccc3OC)CC2)[nH]1	none (no result: p47phox inh, 14-3-3 Bad inh, HMGR II inh)
COC(=O)N/N=C/c1cc(N=Nc2ccccc2)ccc1O	none (no result: HMGR II inh)
Cc1ccccc1-n1nnnc1SCC(=O)NNC(=O)c1ccc(NC(=O)CC#N)cc1	dFosB act-1 47.4 (no result: p47phox inh, 14-3-3 Bad inh, HMGR II inh) | dFosB act-2 inactive
Cn1cc(S(=O)(=O)N2CCN(c3ccccc3)CC2)c(=O)n(C)c1=O	none
CC1(C)CC(=O)C2=C(C1)Nc1cc3c(cc1C2c1ccc(F)cc1)OCO3 (stereo not drawn)	none
COc1ccc(C(=O)NCC(=O)Nc2ccc(-c3ccccc3)cc2)cc1	dFosB act-1 38 (no result: p47phox inh, 14-3-3 Bad inh, HMGR II inh) | dFosB act-2 inactive
COCCN=C1Sc2nc3c(C)cccc3cc2CN1Cc1ccco1	none
COc1ccc2cc3c(N)nn(C(=O)Cc4ccc(Cl)cc4)c3nc2c1	none
CCCN(CCC)CCCNC(=S)Nc1ccc2nc(N3CCCC3)cc(C)c2c1	dFosB act-1 36.2 | dFosB act-2 inconclusive
CC(C)(C)c1ccc(C(=O)Cn2nc(C(=O)O)c3ccccc3c2=O)cc1	dFosB act-1 29.2 (no result: HMGR II inh) | dFosB act-2 inactive
CCC(=O)Nc1ccc(Cl)c(NC(=S)NC(=O)COc2ccccc2)c1	dFosB act-1 35 | dFosB act-2 inconclusive
COc1cc2[nH]c(=O)n(Cc3ccc(C(=O)NCCCN4CCC(C)CC4)cc3)c(=O)c2cc1OC	dFosB act-1 28 | dFosB act-2 inactive
COc1ccc(C(=O)Nc2ccc(NC(=O)c3cccs3)cn2)cc1	dFosB act-1 33 (no result: p47phox inh, 14-3-3 Bad inh, HMGR II inh) | dFosB act-2 inactive
O=C(COC(=O)c1cc(Cl)ccc1O)Nc1ccc2c(c1)OCCO2	dFosB act-1 30 (no result: p47phox inh, 14-3-3 Bad inh, HMGR II inh) | dFosB act-2 inactive
CCCCCCCCCCCNC(=O)c1ccoc1C	none
CCC(=O)Nc1ccc(Cl)c(NC(=S)NC(=O)COc2ccc(Cl)cc2)c1	dFosB act-1 55 | dFosB act-2 inactive
COc1ccc(CN2CN(S(=O)(=O)c3cccs3)c3nc4ccccc4nc32)cc1	dFosB act-1 57.9 (no result: HMGR II inh) | dFosB act-2 inactive
C/C(=N\Nc1nc2ccccc2[nH]1)c1ccc2c(c1)OCO2	dFosB act-1 26.6 | dFosB act-2 inactive
O=C(c1cc(-c2ccc(Cl)c(Cl)c2)on1)N1CCOCC1	dFosB act-1 50.2 (no result: p47phox inh, 14-3-3 Bad inh, HMGR II inh) | dFosB act-2 inactive
O=C1C(=O)N(CCN2CCOCC2)C(c2ccc(Cl)c(Cl)c2)/C1=C(/O)c1ccc2c(c1)OCO2 (stereo not drawn)	none (no result: p47phox inh, 14-3-3 Bad inh, HMGR II inh)
O=C(Nc1ccccc1)c1cnc(-c2ccccc2)nc1-c1ccccc1	dFosB act-1 48 | dFosB act-2 inactive
CCOc1cc(/C=N/NC(=O)c2ccc(CN3CCOCC3)cc2)ccc1OCc1ccccc1	dFosB act-1 20.7 | dFosB act-2 inactive
Clc1ccc(-c2nnc(NCc3ccccc3)c3ccccc23)cc1	dFosB act-1 18.0 | dFosB act-2 inactive
Cc1cccc(OCc2nnc(SCC(=O)N3CCCC3)o2)c1	none (no result: p47phox inh, 14-3-3 Bad inh, HMGR II inh)
COc1ccc(CC(=S)N2CCOCC2)cc1F	none
c1ccc(-c2noc(-c3cccnc3)n2)cc1	none
Cc1cccc(C)c1NC(=O)c1cc2c(=O)c3ccccc3oc2nc1C(F)(F)F	dFosB act-1 49.8 | dFosB act-2 inactive

Screens as filed in PubChem BioAssay.
